Source: PubChem
Shown is part of a subset that was picked to be rich in hits.
DUSP3 inh: inhibitors of human VHR1 phosphatase (DUSP3); P51452; 50,000 tested, 0.7% active; recombinant VHR phosphatase, colorimetric substrate read-out; inhibition, % at 20 µM; in the data active = inhibition above about 60%
Target sequence (P51452 whole entry, looked up): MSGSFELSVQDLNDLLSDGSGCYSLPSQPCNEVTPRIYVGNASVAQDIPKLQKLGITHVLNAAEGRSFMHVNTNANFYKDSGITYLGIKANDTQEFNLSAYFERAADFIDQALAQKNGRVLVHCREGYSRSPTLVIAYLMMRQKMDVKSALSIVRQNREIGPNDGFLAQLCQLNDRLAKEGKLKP
Active calls of the source: *.

SMILES | DUSP3 inh
Cc1ccc(-n2c(C)cc(/C=N/NC(=O)c3ccncc3)c2C)cc1C | 48
O=C1NC(=S)N(c2ccc(F)cc2)C(=O)/C1=C/c1ccc(Br)o1 | 94*
CC1=C(C(=O)OCc2ccccc2)C(c2c(F)cccc2Cl)CC(=O)N1 (stereo not given) | 112*
COC(=O)c1cc(C(=O)N2CCCC2)cc([N+](=O)[O-])c1 | 15
COc1cc(C2CC(=O)Nc3c2cc(Br)c2ccccc32)cc(OC)c1OC (stereo not given) | 4
O=C(COc1ccc2ccccc2c1)N1CCN(S(=O)(=O)c2ccc(Cl)cc2)CC1 | -9
CCOC(=O)c1ccc2c(c1)C1C=CCC1C(c1cccc3ccccc13)N2 (stereo not given) | 40
CCc1ccc(OCC(=O)Nc2ccccc2C(F)(F)F)cc1 | 112*
Cc1ccc(S(=O)(=O)/N=C2\C=C(Sc3ncn[nH]3)C(=O)c3ccccc32)cc1 | 64*
O=C1C2C3C=CC(C2C(=O)N1Cc1ccccc1)C1C(=O)N(Cc2ccccc2)C(=O)C31 (stereo not given) | 5
Cc1ccc([N+](=O)[O-])cc1/C=C1/C=C(c2ccccc2)OC1=O | 96*
COC(=O)C1=C(C)NC(=O)NC1c1ccc(SC)cc1 (stereo not given) | 2
N#C/C(=C/c1ccco1)c1nc(-c2cc3ccccc3oc2=O)cs1 | 5
O=C1C(Cl)=CC(=NS(=O)(=O)c2ccccc2)C=C1Cl | 76*
O=C(O)CC(Cc1ccccc1)C(=O)O (stereo not given) | -4
Cc1ccccc1N1C(=O)NC(=O)/C(=C/c2cn(CC(=O)Nc3ccccc3)c3ccccc23)C1=O | 85*
CC1CCc2c(sc(NC(=O)c3ccccc3)c2C(N)=O)C1 (stereo not given) | 2
C=CCN1C(=O)/C(=C/c2ccc(C)cc2)SC1=S | -13
Cc1ccc(C)c(NC(=O)C2C3C4CCC(C4)C23)c1 (stereo not given) | 1
CCc1ccc2oc(-c3cccc(NC(=O)c4ccc(Br)o4)c3)nc2c1 | 3
Cc1ccccc1N1C(=O)/C(=C/c2cc(C)n(-c3cccnc3)c2C)C(=O)NC1=S | 6
O=C(O/C(=C/c1nccn1Cc1ccccc1Cl)c1ccc(F)cc1)c1ccc(F)cc1 | 110*
CCOC(=O)C1=NNC2(c3ccc(Cl)cc3)C(=O)N(c3cccc(OC)c3)C(=O)C12 (stereo not given) | 100*
CCCOC(=O)c1ccc(NC(=O)c2cccc(OCc3ccccc3)c2)cc1 | -10
Cn1/c(=N/N=C/c2cccc(Cl)c2Cl)sc2ccccc21 | 1
SMILES | DUSP3 inh
CCOC(=O)C1=C(C)N(c2ccc(OCC)cc2)C(=O)/C1=C\c1ccco1 | -14
Cc1ccc(N(CC(=O)NCCOc2ccc(F)cc2)S(=O)(=O)c2ccccc2)cc1C | -5
CCCC(=O)Nc1nc(-c2ccc(C)c3ccccc23)cs1 | -22
O=C(N/N=C/c1ccc(/C=N/NC(=O)c2ccc(Br)cc2)cc1)c1ccc(Br)cc1 | -2
COc1cccc(NC(=O)C2C3CCC4C(CCC32)C4(Cl)Cl)c1 (stereo not given) | 2
O=c1c(-c2ccccc2)coc2c(CN3CCCCCC3)c(O)ccc12 | 16
COc1ccccc1NC(=O)CN(c1ccc(C)cc1)S(=O)(=O)c1ccc(F)cc1 | -42
COCCCNC(=O)COc1ccc(C)cc1 | -12
Cn1c(=O)c2c([nH]c(=S)n2Cc2ccccc2Cl)n(C)c1=O | 95*
CC(Oc1ccc2oc(-c3ccccc3)c(C(=O)O)c2c1)C(=O)O (stereo not given) | 81*
COc1ccc(NC(=O)CN(c2ccc(Br)cc2)S(C)(=O)=O)c(OC)c1 | -8
Cc1cccc(C=Nc2cc(Cl)ccc2O)c1O | -21
Cc1ccc(/C=C(\C#N)c2nc(-c3cccc(Br)c3)cs2)o1 | 88*
CCN1C(=O)/C(=C/c2nc3ccccc3c(=O)n2-c2cccc(OC)c2)c2ccccc21 | 1
CC1=NN(c2ccccc2)C(=O)/C1=C/c1cccn1-c1ccc([N+](=O)[O-])cc1 | -22
Cc1oc2ccc(OC(C)C(=O)O)cc2c1C(=O)OC(C)C (stereo not given) | -12
O=C1C=C/C(=N\S(=O)(=O)c2ccccc2)C=C1Cl | 24
O=C1CC(c2ccccc2)CC2=C1C(c1ccc(-c3ccccc3)cc1)Nc1ccccc1N2 (stereo not given) | 4
Nc1ccc(Oc2ccc(N)cc2)cc1 | 10
CCOc1cc(-c2ccc(O)cc2)cc(=O)c2c(C)oc(C)c12 | -12
CC(=O)c1c(-c2ccc(-c3ccccc3)cc2)nc2n(C)c3ccccc3n12 | -2
COc1ccccc1N1C(=O)C2ON(c3ccccc3C)C(c3cccc(Br)c3)C2C1=O (stereo not given) | -29
O=C(CCCC(=O)OCC(F)(F)C(F)F)Nc1ccc(I)cc1 | -5
COC(=O)c1c(-c2ccc(Cl)cc2)csc1N | 81
O=C1NC(=O)N(c2ccc(Cl)cc2)C(=O)/C1=C/c1ccc(Br)o1 | 14
SMILES | DUSP3 inh
COc1ccc(Br)cc1/C=N/NC(=O)c1c[nH]c2ccccc12 | -21
CC1CC(Nc2ccccc2)c2ccccc2N1C(=O)c1sc2ccccc2c1Cl (stereo not given) | 3
O=C(CCN1C(=O)/C(=C\c2cccs2)SC1=S)Nc1nccs1 | -14
Oc1ccc(C2Nc3ccc4ccccc4c3C3C=CCC32)cc1 (stereo not given) | 76*
COc1ccc(C2C3C(=O)N(c4ccc(Br)cc4)C(=O)C3N3CCCN23)cc1 (stereo not given) | 2
COc1cc(NC(=O)c2ccc(Cl)cc2)c(Cl)cc1NC(=O)C(C)Oc1ccccc1 (stereo not given) | -3
O=C(O)C(Cc1ccccc1)N1C(=O)/C(=C/c2cccc3ccccc23)SC1=S (stereo not given) | -13
COc1cccc2c1NC(c1ccccc1Cl)C1CC=CC21 (stereo not given) | -3
CCOC(=O)c1c(-c2ccc(-c3ccccc3)cc2)csc1N | 5
NC(=O)c1c(N)sc2c1CCCCC2 | 40
O=C(N/N=C/c1cc(Br)cc(I)c1O)c1cccc([N+](=O)[O-])c1 | -9
O=C(CC1OC(=O)c2ccccc21)c1ccc(I)cc1 (stereo not given) | -10
O=[N+]([O-])c1ccc(Cl)cc1NCc1ccccc1 | 5
O=C(/C=C/c1ccco1)Nc1ccc(Cl)c(Cl)c1 | 10
CC1CCCN(C(=O)c2ccccc2)C1 (stereo not given) | -12
C=CCN1C(=O)/C(=C\c2ccc(-c3ccc([N+](=O)[O-])cc3Br)o2)C(=O)NC1=S | 30
COC(=O)C(C(=O)OC)C(C(C)C)C(C(=O)OC)C(=O)OC | -7
O=C(O)C1C2C=CC(C3CC23)C1C(=O)Nc1ccccc1Cl (stereo not given) | -3
Cc1ccc(N=C(Nc2ccc(C)cc2)c2ccccc2)cc1 | 1
O=C(c1c(Cl)cccc1Cl)N1CCN(c2ccc(F)cc2)CC1 | 44
CNC(=S)N(CCc1ccccc1)C1CC(=O)N(c2ccc(Br)cc2)C1=O (stereo not given) | -3
CCC1(C(O)(C#CCN2CCCCC2)c2ccccc2)CCCC1 (stereo not given) | -3
O=C1CC(c2ccccc2)CC2=C1C(c1c(F)cccc1Cl)Nc1ccccc1N2 (stereo not given) | 115*
O=C1CC(c2ccccc2)CC2=C1C(c1ccco1)Nc1ccccc1N2 (stereo not given) | 7
Cc1ccc(C2/C(=C(\O)c3ccccc3)C(=O)C(=O)N2CCCCCC(=O)O)cc1 (stereo not given) | -3
Cc1ccc(S(=O)(=O)N2CCN(C(=O)c3cccnc3)CC2)cc1 | 10
CC(C)=C1C(=O)NN(c2ccc(C)c(Cl)c2)C1=O | 0
CC1(C)Cc2c(c(N3CCOCC3)nc3sc4c(NCc5ccccc5)ncnc4c23)CO1 | -6
COc1cccc(/C=C2/C(=O)NC(=O)N(c3cccc(C)c3)C2=O)c1O | 107*
